Screening data from PubChem.
Sampled rows, rich in hits. Any-hit rate of the full collection: about 0.53%.
Vif-A3F inh: inhibitors of Vif-A3F interaction. HeLa A3F-eYFP + Vif (tagged APOBEC3F with the HIV-1 protein that degrades it), YFP fluorescence increase. Potency, µM (titrated, usually from 46.1 µM), for inactives: at the top dose activity, negative = active. actives 0.2% (n = 390,000). AID 602313; also: potency is read from the fitted curve at half-maximal effect; % of control where 0% means no effect; nearly all actives have a fitted effect of over 65% in size
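HeLa cells stably expressing A3F-eYFP plus Vif, plated and incubated overnight at 37 deg C, then exposed to compounds overnight at 37 deg C. Blocked degradation read as raised yellow fluorescence (Ex 488/Em 500-530).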
Vif-APOBEC3G blk: inhibitors of Vif-APOBEC3G interaction; HeLa A3G-eYFP + Vif (tagged APOBEC3G with the HIV-1 protein that degrades it), YFP fluorescence, overnight; AID 602310; actives 0.076% (n = 410,000); Potency, µM (titrated, usually from 46.1 µM), inactives show at the highest dose activity, negative = active, hits mostly inhibitors; Q9HC16; also: potency is read from the fitted curve at half-maximal effect; % is scaled to controls: 0 for no effect and ±100 for the full control effect; nearly all actives have a fitted effect of over 60% in size
Target sequence (Q9HC16 whole entry, looked up): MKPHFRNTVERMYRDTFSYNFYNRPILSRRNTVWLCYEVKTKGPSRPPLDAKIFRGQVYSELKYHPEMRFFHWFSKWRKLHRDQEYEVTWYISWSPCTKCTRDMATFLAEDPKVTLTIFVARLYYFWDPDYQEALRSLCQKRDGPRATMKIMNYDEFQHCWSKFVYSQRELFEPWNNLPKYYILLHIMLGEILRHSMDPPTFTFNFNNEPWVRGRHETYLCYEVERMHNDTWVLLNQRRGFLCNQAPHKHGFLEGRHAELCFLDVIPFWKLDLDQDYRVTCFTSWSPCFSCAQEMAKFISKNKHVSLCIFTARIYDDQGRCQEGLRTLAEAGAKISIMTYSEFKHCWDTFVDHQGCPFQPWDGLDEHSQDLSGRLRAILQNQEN
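HeLa cells stably expressing Vif and C-terminally eYFP-tagged A3G, seeded overnight at 37 deg C, then exposed to compound by pintool overnight at 37 deg C. Rise in yellow fluorescence (Ex 488/Em 500-530, Acumen) marks blocked Vif-driven A3G degradation.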
IL2 activator: activators of IL-2; IL-2 activation reporter assay, cell-based qHTS; stimulated with anti-CD3/CD4/CD28 beads; in transgenic mouse T cells; activation, % (series mostly up to about 46 µM); actives 0.065% (n = 360,000); AID 652025; in the data active = activation above about 50%; inconclusive = mostly about 30% to 49%; also: 0% is about no effect
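Using fluorescent plate cytometry, EGFP and DsRed are detected in transgenic mouse T cells stimulated 18 h at 37 degrees C with antibody-coated beads after 60 min compound pretreatment.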
PKM2 activator: activators of human pyruvate kinase M2 | P14618 | purified PKM2, Kinase-Glo ATP luminescence, activation; response scale: 0% is enzyme alone, no compound | Potency, µM (doses to about 57.5 µM), inactives show at the highest dose activation, usual class: activators | actives 0.34% (n = 260,000); also: potency is read from the fitted curve at half-maximal effect; % is scaled to controls: 0 for no effect and ±100 for the full control effect; nearly all actives have a fitted effect of over 55% in size
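hPK-M2, >95% pure; 0.1 mM ADP / 0.5 mM PEP final; imidazole pH7.2 buffer w/ 7 mM MgCl2, 50 mM KCl; 1 h RT; Kinase-Glo lum. Intermediate enzyme activity for dual inhibitor/activator qHTS.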
* marks the source's active call; other numbers are inactive results; ? = inconclusive; . = no result given; ! = a repeat was not active; [ ] = another dose, or the depositor's remark. Unless noted, calls follow the shape of the dose curve; as a rule, active = well fitted curve in the direction sought with a large enough effect; inconclusive = small, poorly fitted or top-dose-only effect, or another doubt; inactive = no such curve, though single readings can be large; an effect the other way counts as inactive or inconclusive.

SMILES	Vif-A3F inh	Vif-APOBEC3G blk	IL2 activator	PKM2 activator
Cc1cc(/C=C2/C(=O)N(C)C(=S)N2C)ccc1N1CCCC1	?	?	-11.7	-7.6%
CCc1ccc(N=Nc2ccc(O)c3[nH]cnc23)cc1	8.91µM*	?	0.1	.
Cc1cc(=O)oc2cc(OCC(=O)Nc3nnc(CC(C)C)s3)ccc12	.	-7.8%	-1.4	-5.4%
CCCCc1nc2c(c3c1C[C@H](C)OC3)CN(S(=O)(=O)c1ccc(NC(C)=O)cc1)CC2	.	.	.	-7.9%[11.5 µM]
CN1C(=O)N(C)c2ccc(C=O)c3cccc1c23	11.2µM*	-0.4%	-0.3	4.3%
Cc1cc2[nH]c(=O)c(=O)[nH]c2cc1S(=O)(=O)Nc1ccccc1F	-0.7%	0.1%	-0.3	10µM*
NCCN1C(=O)c2ccccc2C1(O)c1ccc(Cl)cc1 (stereo unspecified)	-9.0%	-1.0%	-2.8	.
Cc1ccc(C2N3CC4(C)CN2CC(c2ccccc2)(C3)C4=O)cc1 (stereo unspecified)	-14.1%	-1.2%	.	.
CCCCN(CCCC)C1=C(C(=O)c2ccccc2)N(C)S(=O)(=O)c2ccccc21	4.8%	0.3%	.	.
CCN(CC)C(=O)Cn1c(=O)n(-c2ccc(Cl)cc2)c(=O)c2c3c(sc21)CCC3	0.3%	-1.5%	.	.
O=C(NC(=S)Nc1c(Cl)cc(Cl)cc1Cl)c1ccccc1	4.47µM*	1.9%	-2.0	.
CSc1ccccc1-c1ccc2nccn2c1	.	-25.1%	1.8	.
COc1cccc2cc(-c3nc(Nc4cccc(C)c4)sc3C)c(=O)oc12	4.7%	-0.6%	.	.
Cn1c(N/N=C/c2cc3ccccc3nc2Cl)nc2ccccc21	22.4µM*	11.2µM*	6.7	-16.0%
Cc1ccc(Cn2ncc3c(N4CCCC4)ncnc32)cc1	-13.8%	-6.7%	0.0	12.6µM*
FC(F)(F)c1cccc(-n2cccc2/C=N/n2cnnc2)c1	0.4%	-1.2%	0.1	20µM*
Cc1ccccc1C([O-])=Nc1ccc[n+](-c2nc3ccccc3nc2NS(=O)(=O)c2ccccc2)c1	12.6µM*	-7.5%	1.1	-2.8%
COc1ccc(CNC(=O)CS(=O)(=O)c2cccc3nsnc23)cc1	1.2%	3.0%	.	.
c1ccc2c(c1)nc(N1CCOCC1)c1nnnn12	3.16µM*	0.4%	1.7	-4.3%
O=C(NCC1CCCO1)c1nn2c(C(F)(F)F)cc(-c3cc(Br)cs3)nc2c1Br (stereo unspecified)	10µM*	-9.0%	5.8	.
O=C(O)Cn1c2ccccc2c2nc3ccccc3nc21	8.91µM*	?	-1.7	.
Cc1cc2c(cc1S(=O)(=O)N(C)Cc1ccccc1)n(C)c(=O)c(=O)n2C	1.6%	-5.0%	-1.2	9.6%
Cc1ccc(-n2ncc(C(=O)N3CCN(c4cccc(C)c4)C(C)C3)c2C2CCN(C(=O)OC(C)(C)C)CC2)cc1 (stereo unspecified)	-1.2%	-1.3%	.	.
C=CCN1C(=O)/C(=C/c2ccc(O)c(OC)c2)S/C1=N/c1nccs1	31.6µM*	?	8.7	1.9%
Cc1ccc(NC(=O)c2cc(N3C(=O)C=CC3=O)ccc2Cl)cc1C	-4.6%	-15.2%	-4.1	3.98µM*
SMILES	Vif-A3F inh	Vif-APOBEC3G blk	IL2 activator	PKM2 activator
Cc1ccccc1OCc1ccc(-c2nc(C#N)c(NCc3cccnc3)o2)o1	-16.1%	0.1%	.	.
CCN1/C(=C/c2cccc[n+]2C)Sc2ccc(OC)cc21	25.1µM*	?	7.7	.
CCN(CC)CCN(CC)c1ccc(/C=C/c2ccnc3ccccc23)cc1	.	-12.3%	.	.
CN(Cc1ccccc1)C(=O)c1ccc(NC(=O)Cc2ccc(NC(=O)C3CCCN(C(=O)CCc4ccccc4)C3)cc2)cc1 (stereo unspecified)	-1.1%	4.4%	0.1	.
Fc1ccc(/C=N/NC2=Nc3cccc4cccc2c34)cc1	?	?	119.0*	-2.9%
Oc1ccccc1N=N/C(=N/Nc1ccccc1O)c1ccccc1	-0.1%	1.7%	-0.1	.
Nc1c(C(=O)Nc2ccc(C(=O)O)cc2)sc2nc3c(cc12)CCCC3	-1.8%	-1.3%	.	.
Cc1ccc(S(=O)(=O)N2CCOCC2)cc1NC(=O)COC(=O)c1ccco1	-4.0%	-72.6%	81.2*	.
CCOc1ccc(NC(=O)C(Cc2ccccc2)N2C(=O)c3cccc4cccc(c34)C2=O)cc1 (stereo unspecified)	-13.2%	-163.6%	96.9*	-4.0%
CCN1C(=O)c2cccc3c(S(=O)(=O)Nc4ccncc4)ccc1c23	-6.9%	-0.7%	-3.7	0.7%
Cc1ccc(N(CC(=O)Nc2cccc(Cl)c2)S(=O)(=O)c2cccs2)cc1	-1.2%	-4.3%	.	.
COc1ccc(OC)c(CNC(=O)C2CCN(S(=O)(=O)c3ccc4[nH]c(=O)oc4c3)CC2)c1	-2.0%	-3.1%	.	.
O=C(COc1ccc(-c2nnco2)cc1)N1CCN(S(=O)(=O)c2ccc3ccccc3c2)CC1	.	2.4%	0.4	7.08µM*
CCc1ccc(NC(=O)/C(C#N)=C/c2cc3ccc(C)cc3nc2N2CCOCC2)cc1	7.94µM*	-13.5%	2.7	-1.1%
COc1ccc(-n2c(C)cc(/C=C3\SC(=S)NC3=O)c2C)cc1	10µM*	-21.0%	0.9	-5.6%
Cn1cnnc1SCC(=O)Nc1ccc(C#N)cc1	-2.1%	1.9%	.	.
Cc1ccc(-c2csc(Nc3ccc(S(N)(=O)=O)cc3)n2)o1	-8.0%	-4.9%	-2.0	10µM*
CCn1c(CNC(=O)C23CC4CC(CC(C4)C2)C3)nnc1SCC(=O)Nc1ccccc1	?	-2.8%	.	.
Cc1occc1-c1nnc(SCC(=O)N2CCOCC2)n1Cc1ccco1	6.4%	4.0%	-2.0	25.1µM*
CCc1ccc(CCC(=O)Nc2ncc(Cc3ccccc3Cl)s2)o1	-5.2%	?	-2.1	14.1µM*
CCCCc1c(C)c(C#N)c2[nH]c3ccccc3n2c1=O	-11.0%	-1.2%	-0.4	0.6%
Cn1c(=O)n(C)c2cc(NS(=O)(=O)c3ccccc3)ccc21	2.3%	1.5%	-1.5	18.3%
CCN(CC)c1ccc(/C=C(\C#N)c2ccccn2)cc1	?	10µM*	-4.0	-2.7%
O=C(CCCc1nc2ccccc2s1)N1CCN(S(=O)(=O)c2cccs2)CC1	-9.2%	-0.1%	0.5	4.47µM*
CCOC(=O)c1c(Nc2ccc(Cl)cc2)sc(/C=C2\C=Nc3ccccc32)c1O	7.08µM*	-17.8%	29.9	2.2%
COc1ccc(-c2cc(C(F)(F)F)nc(-n3nc(C(F)(F)F)cc3C)n2)cc1	4.4%	1.8%	.	.
COc1ccc(S(=O)(=O)N2CCN(C(=O)COc3ccc4c(C)cc(=O)oc4c3)CC2)cc1	8.9%	-8.1%	-5.0	14.1µM*
COc1ccc2c(c1)c1nc3ccccc3nc1n2CC(=O)OC(C)C	25.1µM*	-18.3%	14.1	-5.5%
